# Assay results from the supplement of paper PMC6555819.
# Tests used:
# Assay in all cases: PBM binding z-score (relative to random genomic background probes); higher = stronger binding; sequences stand for … in GC…GCGATTGACAGCGTAGAATGAAGG
# [1] = tested on: FXR:RXRa (NR concentration 270 nM, RXRa partner concentration 90 nM)
# Summary of the method: (§1)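 For binding z-scores, the reference was random background probes on custom Agilent 4×180K protein-binding microarrays. These arrays were incubated 1 h with ligand-free nuclear receptor dimers in PBS pH 7.4, 2% milk, 0.02% Triton X-100, 1 mM DTT, 0.2 mg/mL BSA and 0.4 mg/ml salmon testes DNA. Fluorescence was scanned after antibody detection of each partner (one per run) and regression-normalized.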
# [2] = tested on: LXRa:RXRa (NR concentration 270 nM, RXRa partner concentration 90 nM)
# Summary of the method: as §1
# [3] = tested on: LXRa homodimer (NR concentration 270 nM)
# Summary of the method: as §1
# [4] = tested on: LXRb:RXRa (NR concentration 270 nM, RXRa partner concentration 90 nM)
# Summary of the method: as §1
# [5] = tested on: LXRb homodimer (NR concentration 270 nM)
# Summary of the method: as §1
# [6] = tested on: PPARa:RXRa (NR concentration 270 nM, RXRa partner concentration 90 nM)
# Summary of the method: as §1
# [7] = tested on: PPARg:RXRa (NR concentration 180 nM, RXRa partner concentration 90 nM)
# Summary of the method: as §1
# [8] = tested on: PPARg:RXRa 270nM:90nM, anti-RXR (NR concentration 270 nM, RXRa partner concentration 90 nM)
# Summary of the method: as §1
# [9] = tested on: PPARg:RXRa 30nM:10nM, anti-RXR (NR concentration 30 nM, RXRa partner concentration 10 nM)
# Summary of the method: as §1
# [10] = tested on: PPARg:RXRa 90nM:30nM, anti-RXR (NR concentration 90 nM, RXRa partner concentration 30 nM)
# Summary of the method: as §1
# [11] = tested on: PPARg:RXRa DBDmut IVT, anti-RXR (DBD mutation: RXRa K156A/R161A, NR concentration 270 nM, RXRa partner concentration 90 nM)
# Summary of the method: as §1
# [12] = tested on: PPARg:RXRa IVT, anti-PPARg (NR concentration 270 nM, RXRa partner concentration 90 nM)
# Summary of the method: as §1
# [13] = tested on: PPARg DBDmut:RXRa IVT, anti-PPARg (DBD mutation: PPARg1 K132A/R137A, NR concentration 270 nM, RXRa partner concentration 90 nM)
# Summary of the method: as §1
# [14] = tested on: PPARg DBDmut IVT, anti-PPARg (DBD mutation: PPARg1 K132A/R137A, NR concentration 270 nM)
# Summary of the method: as §1
# [15] = tested on: PPARg homodimer (NR concentration 180 nM)
# Summary of the method: as §1
# [16] = tested on: PXR:RXRa (NR concentration 270 nM, RXRa partner concentration 90 nM)
# Summary of the method: as §1
# [17] = tested on: PXR homodimer (NR concentration 270 nM)
# Summary of the method: as §1
# [18] = tested on: RARa:RXR (NR concentration 270 nM, RXRa partner concentration 90 nM)
# Summary of the method: as §1
# [19] = tested on: RARa homodimer (NR concentration 270 nM)
# Summary of the method: as §1
# [20] = tested on: RARb:RXRa (NR concentration 270 nM, RXRa partner concentration 90 nM)
# Summary of the method: as §1
Sequence,PBM binding z-score [1],PBM binding z-score [2],PBM binding z-score [3],PBM binding z-score [4],PBM binding z-score [5],PBM binding z-score [6],PBM binding z-score [7],PBM binding z-score [8],PBM binding z-score [9],PBM binding z-score [10],PBM binding z-score [11],PBM binding z-score [12],PBM binding z-score [13],PBM binding z-score [14],PBM binding z-score [15],PBM binding z-score [16],PBM binding z-score [17],PBM binding z-score [18],PBM binding z-score [19],PBM binding z-score [20]
ATCTCTAGGTAAAACTCAGTTCAGTGAAGAACGC,0.591,0.776,0.947,0.542,1.02,0.518,0.101,0.473,0.403,0.618,2.63,1.95,0.847,0.779,1.22,1.7,1.99,0.609,1.49,0.514
TCATATAGGTAAAAGGTGAAAGTTGGTGTGGTAA,2.15,2.33,0.407,2.44,0.326,5.33,9.26,8.44,8.7,8.75,5.28,5.23,1.91,1.67,2.39,2.16,0.944,3.3,2.02,2.09
CCTAGGAGGCCAGGGTCACTCAAGCATTTCGCTT,1.76,1.21,-0.383,1.7,-1.15,3,0.95,1.71,-0.259,0.653,0.19,1.11,-0.773,-1.85,1.09,2.28,-0.346,2.55,-0.732,2.67
AGTCAAAGTTCAGGACGAGGTAACATAAAGCACG,4.23,4.01,1.38,2.25,0.512,3.45,4.84,4.91,2.27,4.16,-0.187,1.85,1.18,0.12,2.12,3.37,1.47,3.33,0.906,4.15
ATCGAAAGGTCGAAGGTGATTATACCCACCCGAA,4.31,3.69,0.425,2.92,0.626,4.48,4.21,4.47,2.33,3.99,0.155,2,1.25,0.935,1.86,2.89,0.393,4.03,0.957,3.5
CGAACTAGGTCAGAATAGGACAGTGAAGGATGAT,1.39,0.992,-0.0335,0.45,-0.693,3.02,5.03,4.31,1.81,3.36,6.67,6.96,2.83,1.87,0.535,0.652,0.356,1.01,0.988,2.73
CATTACGGGTCACTGACAGGTTATAGCATTTGGA,5.82,5.1,1.52,4.09,0.756,5.54,5.78,5.45,2.2,4.33,4.59,5.02,2.13,1.77,2.69,3.95,0.249,4.95,1.33,4.05
